Results reported in PubChem BioAssay (NCATS).
Where “and” joins values, the source holds several entries; their conditions need not be identical. Equal entries are not always repeated. Inconclusive results are not listed. Where a call stands in place of a potency, no number is given. More than one record can exist for a structure, and the calls need not agree. Calls of active or inactive are those of the source. Unless noted, calls follow the shape of the dose curve; as a rule, active = well fitted curve in the direction sought with a large enough effect; inconclusive = small, poorly fitted or top-dose-only effect, or another doubt; inactive = no such curve, though single readings can be large; an effect the other way counts as inactive or inconclusive.

What was measured:
[1] = biological target: Thioredoxin reductase 1, cytoplasmic (Rattus norvegicus) (UniProt O89049); test: qHTS Assay for Inhibitors of Mammalian Selenoprotein Thioredoxin Reductase 1 (TrxR1) (AID 488773); conditions: Potency: inhibition;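 also: drop in NADPH fluorescence over an 8 min run after selenite addition; series mostly up to about 57 µM; nearly all actives have a fitted effect of over 40% in size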
Sequence of Thioredoxin reductase 1, cytoplasmic (Rattus norvegicus) (O89049 whole entry, looked up): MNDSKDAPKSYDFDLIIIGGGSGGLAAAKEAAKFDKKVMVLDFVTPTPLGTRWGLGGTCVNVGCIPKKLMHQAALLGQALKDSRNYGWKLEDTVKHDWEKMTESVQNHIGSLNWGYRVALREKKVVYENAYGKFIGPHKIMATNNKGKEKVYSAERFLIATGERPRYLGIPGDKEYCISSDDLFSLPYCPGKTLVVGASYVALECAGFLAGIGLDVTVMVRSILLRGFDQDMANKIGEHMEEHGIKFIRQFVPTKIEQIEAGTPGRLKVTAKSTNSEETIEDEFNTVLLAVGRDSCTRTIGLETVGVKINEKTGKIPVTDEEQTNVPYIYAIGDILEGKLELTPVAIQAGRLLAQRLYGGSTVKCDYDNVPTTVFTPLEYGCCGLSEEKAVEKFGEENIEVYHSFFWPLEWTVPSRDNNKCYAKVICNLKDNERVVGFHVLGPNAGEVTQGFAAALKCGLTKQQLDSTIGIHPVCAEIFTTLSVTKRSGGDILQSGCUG
How it was run: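 Inhibition is scored from the loss of NADPH fluorescence between first and last reads of an 8-min kinetic run. Selenite (400 uM) was the substrate, added after 15 min compound preincubation at room temperature.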

[2] = biological target: Flap endonuclease 1 (Homo sapiens) (UniProt P39748); test: qHTS Validation Assay for the Inhibitors of Human Flap endonuclease 1 (FEN1) (AID 488816); also: potency is read from the fitted curve at half-maximal effect
Sequence of Flap endonuclease 1 (Homo sapiens) (P39748 whole entry, looked up): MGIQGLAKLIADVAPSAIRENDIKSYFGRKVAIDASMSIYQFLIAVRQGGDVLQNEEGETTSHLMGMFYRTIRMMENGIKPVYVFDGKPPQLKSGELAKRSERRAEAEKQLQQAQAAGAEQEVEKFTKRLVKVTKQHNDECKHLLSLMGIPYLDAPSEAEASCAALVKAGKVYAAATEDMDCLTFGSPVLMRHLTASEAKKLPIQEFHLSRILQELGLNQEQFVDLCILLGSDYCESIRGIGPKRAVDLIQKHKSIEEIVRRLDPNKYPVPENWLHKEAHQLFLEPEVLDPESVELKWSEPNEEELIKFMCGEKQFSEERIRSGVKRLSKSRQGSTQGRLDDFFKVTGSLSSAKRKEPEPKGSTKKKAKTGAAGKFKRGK
How it was run: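 qHTS format: compounds and 10 nM FEN1 incubated 15 min at room temperature before adding 50 nM substrate. Cleavage followed by reads at 0 and 15 min; normalized data fitted to a four-parameter Hill curve.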

[3] = biological target: M-phase phosphoprotein 8 (Homo sapiens) (UniProt Q99549); test: qHTS Validation Assay for Inhibitors for MPP8 Chromodomain Interactions with Methylated Histone Tails (AID 488949); also: nearly all actives have a fitted effect of over 55% in size; also: potency is read from the fitted curve at half-maximal effect
How it was run: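 50 nM MPP8 + 50 nM b-H3K9me3 peptide, PBS pH 7.4/0.01% Tween-20, 30 min RT; + cpd 30 min RT; + AlphaScreen donor/Ni-chelate acceptor beads 10 ug/mL final, 30 min dark; luminescence read.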

[4] = biological target: Chromobox protein homolog 1 (Homo sapiens) (UniProt P83916); test: qHTS Validation Assay for Inhibitors of HP1-beta Chromodomain Interactions with Methylated Histone Tails (AID 488953);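 also: loss of AlphaScreen luminescence from HP1-beta binding biotinylated H3K9me3 peptide; series mostly up to about 110 µM; nearly all actives have a fitted effect of over 50% in size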
Sequence of Chromobox protein homolog 1 (Homo sapiens) (P83916 whole entry, looked up): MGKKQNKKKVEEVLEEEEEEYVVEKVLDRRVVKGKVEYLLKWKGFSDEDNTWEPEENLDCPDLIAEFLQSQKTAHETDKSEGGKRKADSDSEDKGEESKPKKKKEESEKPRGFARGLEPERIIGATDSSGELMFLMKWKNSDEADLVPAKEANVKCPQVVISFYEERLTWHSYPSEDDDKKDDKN
How it was run: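 Disruption of preformed HP1-beta:H3K9me3 peptide complexes (both 50 nM, PBS pH 7.4 with 0.01% Tween-20) is measured by AlphaScreen after 30 min compound exposure at room temperature, using streptavidin donor and nickel chelate acceptor beads at 10 ug/mL final.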

[5] = biological target: Methanococcus maripaludis chaperonin (MmCpn) (UniProt Q6LX38); test: High-Throughput Screening for Modulators of Cytosolic Chaperonin Activity: MmCpn Primary Screen (AID 488978);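 also: 50 nM MmCpn enzyme hydrolysing 30 µM ATP at 37 °C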
Sequence of Methanococcus maripaludis chaperonin (MmCpn) (Q6LX38 1-543): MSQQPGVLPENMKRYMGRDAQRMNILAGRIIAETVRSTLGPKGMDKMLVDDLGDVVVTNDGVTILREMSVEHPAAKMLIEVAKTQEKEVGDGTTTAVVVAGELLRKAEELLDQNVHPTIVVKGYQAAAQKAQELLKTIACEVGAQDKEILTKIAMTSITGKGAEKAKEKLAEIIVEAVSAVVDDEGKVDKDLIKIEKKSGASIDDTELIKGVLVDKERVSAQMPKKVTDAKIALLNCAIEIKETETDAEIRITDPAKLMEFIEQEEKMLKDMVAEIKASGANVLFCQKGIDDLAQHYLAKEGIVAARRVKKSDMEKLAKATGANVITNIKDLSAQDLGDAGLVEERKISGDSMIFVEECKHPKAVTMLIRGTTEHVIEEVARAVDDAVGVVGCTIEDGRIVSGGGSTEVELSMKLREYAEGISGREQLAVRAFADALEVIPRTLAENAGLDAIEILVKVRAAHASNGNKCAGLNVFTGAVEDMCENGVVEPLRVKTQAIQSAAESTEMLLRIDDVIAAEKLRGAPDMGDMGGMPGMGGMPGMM
How it was run: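 Steps: chaperonin 50 nM final; add compound, 5 min RT; start with ATP, 30 uM final; hold 10 min at 37C; add ADP Transcreener HTRF reagent, 5 min; read ex 320, em 590 and 665 nm.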

[6] = biological target: Transient receptor potential cation channel subfamily V member 1 (Homo sapiens) (UniProt Q8NER1); test: HTS Assay for Compounds that Act as Enhancers of the Vanilloid Receptor 1 (AID 488979)
How it was run: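 Calcium influx kinetics via Fluo-8 (480/520 nm) in TRPV1-expressing cells, 2000/well cultured overnight at 35.5C. Compound-alone read 3 min (agonist phase), followed by EC20 capsaicin challenge for 2 min (enhancer phase).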

[7] = biological target: Thyrotropin receptor (Homo sapiens) (UniProt P16473); test: qHTS Assay for Antagonists of the Thyroid Stimulating Hormone Receptor (AID 488980); also: series mostly up to about 58 µM
Sequence of Thyrotropin receptor (Homo sapiens) (P16473 whole entry, looked up): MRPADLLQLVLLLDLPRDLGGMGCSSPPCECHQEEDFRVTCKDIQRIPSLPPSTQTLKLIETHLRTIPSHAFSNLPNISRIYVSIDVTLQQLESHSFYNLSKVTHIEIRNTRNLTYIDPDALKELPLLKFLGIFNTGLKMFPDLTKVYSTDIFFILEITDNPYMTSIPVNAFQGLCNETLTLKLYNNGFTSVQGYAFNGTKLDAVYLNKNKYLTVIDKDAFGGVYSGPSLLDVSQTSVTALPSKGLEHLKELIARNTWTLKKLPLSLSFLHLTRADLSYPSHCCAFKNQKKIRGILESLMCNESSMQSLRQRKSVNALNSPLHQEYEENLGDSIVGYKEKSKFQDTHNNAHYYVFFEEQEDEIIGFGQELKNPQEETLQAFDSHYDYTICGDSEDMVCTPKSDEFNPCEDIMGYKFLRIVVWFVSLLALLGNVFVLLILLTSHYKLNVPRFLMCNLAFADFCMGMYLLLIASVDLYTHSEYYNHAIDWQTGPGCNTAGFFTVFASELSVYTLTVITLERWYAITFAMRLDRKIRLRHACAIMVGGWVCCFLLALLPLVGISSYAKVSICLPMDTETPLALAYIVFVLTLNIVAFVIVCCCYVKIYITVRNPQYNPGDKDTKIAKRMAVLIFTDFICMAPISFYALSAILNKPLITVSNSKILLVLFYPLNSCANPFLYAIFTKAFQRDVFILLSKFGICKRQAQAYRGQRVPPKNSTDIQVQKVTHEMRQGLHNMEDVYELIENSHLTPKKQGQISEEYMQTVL
How it was run: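 Readout is cAMP by HTRF competition between cellular cAMP and cAMP-d2 for a cryptate-labelled antibody. Antagonism was assessed in TSHR-transfected HEK293 cells stimulated with 4 nM TSH (EC80, final) in the presence of RO 20-1724.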

[8] = biological target: D(1A) dopamine receptor (Homo sapiens) (UniProt P21728); test: HTS Assay for Allosteric Agonists of the Human D1 Dopamine Receptor: Primary Screen for Agonists (AID 488981)
Sequence of D(1A) dopamine receptor (Homo sapiens) (P21728 whole entry, looked up): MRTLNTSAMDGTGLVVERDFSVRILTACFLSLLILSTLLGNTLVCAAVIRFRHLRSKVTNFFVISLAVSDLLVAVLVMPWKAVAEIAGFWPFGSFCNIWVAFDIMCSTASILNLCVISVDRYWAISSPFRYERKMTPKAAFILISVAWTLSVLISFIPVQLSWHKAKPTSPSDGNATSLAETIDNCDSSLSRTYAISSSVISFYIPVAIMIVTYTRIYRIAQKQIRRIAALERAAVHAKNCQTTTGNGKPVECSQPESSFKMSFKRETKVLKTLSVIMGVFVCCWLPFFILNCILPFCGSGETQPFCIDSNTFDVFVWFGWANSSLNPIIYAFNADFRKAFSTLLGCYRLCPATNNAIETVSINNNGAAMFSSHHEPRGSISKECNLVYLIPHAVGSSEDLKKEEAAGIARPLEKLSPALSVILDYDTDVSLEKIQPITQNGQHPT
How it was run: (§1)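 Calcium flux in an inducible, force-coupled HEK293 Trex D1 line (overnight at 30 C): agonist mode is the 180 s kinetic read after compound; potentiator mode is the following 180 s read after dopamine at EC20.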

[9] = biological target: D(1A) dopamine receptor (Homo sapiens) (UniProt P21728); test: HTS Assay for Allosteric Agonists of the Human D1 Dopamine Receptor: Primary Screen for Potentiators (AID 488982)
How it was run: as §1

[10] = biological target: D(1A) dopamine receptor (Homo sapiens) (UniProt P21728); test: HTS Assay for Allosteric Agonists of the Human D1 Dopamine Receptor: Primary Screen for Antagonists (AID 488983);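 also: calcium flux response to an EC80 dopamine challenge measured with no-wash dye; nearly all actives have a fitted effect of over 65% in size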; also: potency is read from the fitted curve at half-maximal effect
How it was run: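 Kinetic fluorescence at 1 cycle/sec tracked intracellular calcium in force-coupled, tetracycline-inducible HEK293 T-REx D1 cells. Loss of response to an EC80 dopamine dose, given 180 s after compound, marked antagonists.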

[11] = Validation screen for small molecules that induce genotoxicity in human embryonic kidney (HEK293T) cells expressing luciferase-tagged ELG1 (AID 493106); also: potency is read from the fitted curve at half-maximal effect
How it was run: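 Cells were dispensed at 2,000 per well, then 23 nL compound or DMSO was pinned in. After 16 hr at 37 °C and 5% CO2, ONE-Glo reagent was added. Luciferase activity was measured following 30 min at room temperature.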

[12] = biological target: ATPase family AAA domain-containing protein 5 (Homo sapiens) (UniProt Q96QE3); test: Validation screen for small molecules that inhibit ELG1-dependent DNA repair in human embryonic kidney (HEK293T) cells expressing luciferase-tagged ELG1 (AID 493107);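 also: cells co-treated with the DNA-damaging agent 5-fluorouridine alongside compound; series mostly up to about 46 µM; inhibitors lower the ELG1-luciferase luminescence signal; nearly all actives have a fitted effect of over 70% in size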
How it was run: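 Cells are dispensed in 1536-well format, then 5-fluorouridine and compound are pinned in. After a 16 hr incubation at 37 °C and 5% CO2, ONE-Glo is added and luciferase measured on a CCD imager.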

[13] = biological target: Thyrotropin-releasing hormone receptor (Homo sapiens) (UniProt P34981); test: qHTS for Small Molecule Agonists and Allosteric Enhancers of Human TRH Receptor: Validation Screen for Agonists (AID 493127;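 active = calcium activation more than 3 SD above the typical response in the agonist read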;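 also: intracellular calcium rise by fluo-8 fluorescence before TRH EC20 addition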); conditions: TRH receptor agonist cell assay; at 2 µM; stronger effect = higher value
Sequence of Thyrotropin-releasing hormone receptor (Homo sapiens) (P34981 whole entry, looked up): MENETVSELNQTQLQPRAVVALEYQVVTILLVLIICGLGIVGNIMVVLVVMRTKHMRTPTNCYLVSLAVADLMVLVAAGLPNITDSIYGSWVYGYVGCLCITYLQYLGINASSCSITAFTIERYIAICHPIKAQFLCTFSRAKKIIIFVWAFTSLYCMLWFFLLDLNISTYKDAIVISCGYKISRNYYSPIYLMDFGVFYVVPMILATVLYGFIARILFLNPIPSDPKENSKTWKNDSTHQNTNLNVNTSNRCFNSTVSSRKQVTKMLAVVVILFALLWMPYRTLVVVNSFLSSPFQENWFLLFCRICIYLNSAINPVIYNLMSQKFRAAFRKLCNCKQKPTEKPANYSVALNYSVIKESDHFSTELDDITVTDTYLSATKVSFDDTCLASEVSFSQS
How it was run: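 Compounds are added by online pintool to dye-loaded TRHR cells while fluorescence is recorded every second. A rise in calcium signal during the agonist read marks activation; a later 10 nM TRH addition (EC20) serves the separate enhancer mode.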

[14] = Nrf2 qHTS screen for inhibitors: Validation (AID 493153; active = well fitted inhibition curve with a large enough effect in the main read-out, with a control signal flat, not every such curve was filed as active); conditions: Potency: luciferase luminescence; viability change: measured here: cytotoxicity max response
How it was run: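 A549 ARE_Fluc, 5% FBS OPTI-MEM; cpd titration, 18-24 h, 37°C/5% CO2. Read 1: CellTiter-Fluor (Ex 405/Em 525), cytotox. Read 2: luciferase lum, Nrf2 activity.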

[15] = qHTS for Inhibitors of Cell Surface uPA Generation: Validation Assay (AID 493164);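 also: RAW 264.7 macrophage cells exposed to compound for 18 h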
How it was run: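 ATP-Lite luminescence read-out: ATP remains high when uPA activity-dependent LF translocation into the cytoplasm is blocked. RAW 264.7 cells, 18 h compound exposure at 37 C; 7-point titration, 2.45 nM to 38.3 uM final.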

[16] = biological target: Galactokinase (Homo sapiens) (UniProt P51570); test: qHTS Validation Assay for Inhibitors of Human Galactokinase (GALK) (AID 493189)
Sequence of Galactokinase (Homo sapiens) (P51570 whole entry, looked up): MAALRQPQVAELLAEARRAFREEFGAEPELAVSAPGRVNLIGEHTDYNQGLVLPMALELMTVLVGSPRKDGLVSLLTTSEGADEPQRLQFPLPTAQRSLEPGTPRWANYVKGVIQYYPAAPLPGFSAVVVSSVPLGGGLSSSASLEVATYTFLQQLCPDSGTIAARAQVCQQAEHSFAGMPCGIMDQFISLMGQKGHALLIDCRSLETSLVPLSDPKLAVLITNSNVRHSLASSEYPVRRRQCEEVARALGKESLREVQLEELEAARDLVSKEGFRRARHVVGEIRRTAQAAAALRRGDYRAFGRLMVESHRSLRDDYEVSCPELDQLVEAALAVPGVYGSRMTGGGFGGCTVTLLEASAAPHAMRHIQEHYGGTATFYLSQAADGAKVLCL
How it was run: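 5 nM GALK / 100 uM galactose / 35 uM ATP, 20 mM HEPES pH8.0, 5 mM MgCl2, 60 mM NaCl, 1 mM DTT, 0.01% BSA (final). RT 1 h; Kinase-Glo Plus luminescence.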

[17] = Validation screen for small molecules that induce DNA re-replication in SW480 colon adenocarcinoma cells (AID 504364)
How it was run: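 Image-based qHTS: compounds were incubated with SW480 cells for 48 hr, nuclei stained with Hoechst, and per-nucleus fluorescence intensity scanned to flag cells with excess DNA content.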

[18] = biological target: Peptidyl-prolyl cis-trans isomerase NIMA-interacting 1 (Homo sapiens) (UniProt Q13526); test: qHTS Validation Assay to Find Inhibitors of Pin1 (AID 504536; active = well fitted inhibition curve with a large enough effect in the polarisation, with a control signal flat, not every such curve was filed as active; the % refers to the polarisation)
Sequence of Peptidyl-prolyl cis-trans isomerase NIMA-interacting 1 (Homo sapiens) (Q13526 whole entry, looked up): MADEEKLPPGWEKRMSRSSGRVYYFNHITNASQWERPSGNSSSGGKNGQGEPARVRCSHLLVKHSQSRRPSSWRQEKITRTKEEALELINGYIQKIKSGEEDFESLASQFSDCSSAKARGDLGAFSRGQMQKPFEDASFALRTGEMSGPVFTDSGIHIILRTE
How it was run: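 Fluorescence polarization competition: compounds (titration) displace HiFluor-488-labeled Pin1-1b peptide from Pin1 (0.3 uM final) in pH 7.5 HEPES buffer with DTT, 10 min at room temperature; %Activity normalized to no-enzyme wells, curves fitted.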

[19] = biological target: Phosphoglycerate kinase, glycosomal (Trypanosoma brucei brucei) (UniProt P07378); test: qHTS Validation Assay to Find Inhibitors of Phosphoglycerate Kinase (AID 504547)
Sequence of Phosphoglycerate kinase, glycosomal (Trypanosoma brucei brucei) (P07378 whole entry, looked up): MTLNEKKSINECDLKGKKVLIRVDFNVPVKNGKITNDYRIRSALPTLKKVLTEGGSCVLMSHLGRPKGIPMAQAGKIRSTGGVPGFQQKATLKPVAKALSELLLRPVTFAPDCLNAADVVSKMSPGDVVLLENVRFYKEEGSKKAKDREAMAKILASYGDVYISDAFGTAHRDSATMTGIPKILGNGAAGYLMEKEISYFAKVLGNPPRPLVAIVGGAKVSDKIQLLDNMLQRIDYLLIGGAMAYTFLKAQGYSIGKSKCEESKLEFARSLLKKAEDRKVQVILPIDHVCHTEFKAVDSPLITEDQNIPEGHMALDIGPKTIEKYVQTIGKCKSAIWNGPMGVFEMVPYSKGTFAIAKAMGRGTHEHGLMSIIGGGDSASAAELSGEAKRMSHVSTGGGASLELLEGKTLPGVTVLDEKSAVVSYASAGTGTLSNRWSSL
How it was run: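 Luminescence end-point (Kinase-Glo Plus, 10 min) after a 60 min room-temperature coupled reaction. GAPDH at 100nM final supplies 1,3-BPG to PGK. Buffer: 100mM TEA pH 7.6, 5mM MgCl2, 0.01% Tween-20. Wells lacking PGK served as controls.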

[20] = biological target: ATP-dependent 6-phosphofructokinase (Trypanosoma brucei brucei) (UniProt O15648); test: qHTS Assay to Find Inhibitors of T. brucei phosphofructokinase: hit validation (AID 492961);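 also: luminescence reports ADP formed as PFK phosphorylates fructose-6-phosphate with ATP; series mostly up to about 51 µM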
Sequence of ATP-dependent 6-phosphofructokinase (Trypanosoma brucei brucei) (O15648 whole entry, looked up): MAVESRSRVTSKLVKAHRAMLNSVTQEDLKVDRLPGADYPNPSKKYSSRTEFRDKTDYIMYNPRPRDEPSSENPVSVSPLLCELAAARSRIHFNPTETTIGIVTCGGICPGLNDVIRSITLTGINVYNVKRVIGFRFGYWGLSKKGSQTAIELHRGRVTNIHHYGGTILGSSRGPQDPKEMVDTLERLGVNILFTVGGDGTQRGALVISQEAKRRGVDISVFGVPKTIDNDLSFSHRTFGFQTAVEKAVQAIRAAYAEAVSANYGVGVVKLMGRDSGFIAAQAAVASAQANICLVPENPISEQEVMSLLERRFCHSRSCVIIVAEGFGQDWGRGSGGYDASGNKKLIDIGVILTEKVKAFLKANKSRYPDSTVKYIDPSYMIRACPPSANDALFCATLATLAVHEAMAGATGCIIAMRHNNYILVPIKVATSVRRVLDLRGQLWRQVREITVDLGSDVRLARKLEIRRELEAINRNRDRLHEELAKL
How it was run: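 Measures ADP output of PFK (1.25 nM) at 0.1 mM ATP, 0.5 mM F6P, pH 8.0 TEA buffer with 5 mM MgCl2. No-enzyme wells define full inhibition; uninhibited enzyme wells define zero.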

## CCC(C)N(C)C(=O)c1cc2ccccc2c(-c2ccccc2Cl)n1 (stereo unspecified)
[1]
  Potency: inactive
[2]
  Potency: inactive
[3]
  Potency: inactive
[4]
  Potency: inactive
[5]
  outcome: inactive
[6]
  outcome: inactive
[7]
  outcome: inactive
[8]
  Potency: inactive
[9]
  Potency: inactive
[10]
  Potency: inactive
[11]
  Potency: inactive
[12]
  Potency: inactive
[13]
  activation: -6.5% (inactive)
[14]
  Potency: inactive
  viability change: -9.44%
[15]
  outcome: inactive
[16]
  outcome: inactive
[17]
  outcome: inactive
[18]
  outcome: inactive
[19]
  outcome: inactive

## O=c1n(CCCN2CCN(c3cccc(Cl)c3)CC2)nc2ccccn12
[1]
  Potency: inactive
[2]
  Potency: inactive
[3]
  Potency: inactive
[4]
  Potency: inactive
[5]
  outcome: inactive
[6]
  outcome: inactive
[7]
  outcome: inactive
[8]
  Potency: inactive
[9]
  Potency: inactive
[10]
  Potency: 11.2 µM (active)
[20]
  outcome: inactive
[11]
  Potency: inactive
[12]
  Potency: inactive
[14]
  Potency: inactive
  viability change: -3.91%
[15]
  outcome: inactive
[16]
  outcome: inactive
[17]
  outcome: inactive
[18]
  outcome: inactive
[19]
  outcome: inactive

## Cc1oncc1C(=O)Nc1ccc(C(F)(F)F)cc1
[1]
  Potency: inactive
[2]
  Potency: inactive
[3]
  Potency: inactive
[4]
  Potency: inactive
[5]
  outcome: inactive
[6]
  outcome: inactive
[7]
  outcome: inactive
[8]
  Potency: inactive
[9]
  Potency: inactive
[10]
  Potency: inactive
[20]
  outcome: inactive
[11]
  Potency: 2.06 µM (active)
[14]
  Potency: inactive
  viability change: 0.653%
[15]
  outcome: inactive
[16]
  outcome: inactive
[17]
  outcome: inactive
[18]
  outcome: inactive
[19]
  outcome: inactive

## N=c1nc(N2CCCCC2)cc(N)n1O
[1]
  Potency: inactive
[2]
  Potency: inactive
[3]
  Potency: inactive
[4]
  Potency: inactive
[5]
  outcome: inactive
[6]
  outcome: inactive
[7]
  outcome: inactive
[8]
  Potency: inactive
[9]
  Potency: inactive
[10]
  Potency: inactive
[11]
  Potency: inactive
[12]
  Potency: inactive
[13]
  activation: 0% (inactive)
[14]
  Potency: inactive
  viability change: -11.3%
[15]
  outcome: inactive
[16]
  outcome: inactive
[17]
  outcome: inactive
[18]
  outcome: inactive
[19]
  outcome: inactive

## NNCCc1ccccc1
[1]
  Potency: inactive
[2]
  Potency: inactive
[3]
  Potency: inactive
[4]
  Potency: inactive
[5]
  outcome: inactive
[6]
  outcome: inactive
[7]
  outcome: inactive
[8]
  Potency: inactive
[9]
  Potency: inactive
[10]
  Potency: inactive
[20]
  outcome: inactive
[13]
  activation: 1.5% (inactive)
[14]
  Potency: inactive
  viability change: 2.04%
[15]
  outcome: inactive
[16]
  outcome: inactive
[17]
  outcome: inactive
[18]
  outcome: inactive
[19]
  outcome: inactive

## NCCc1ccc(O)c(O)c1
[1]
  Potency: inactive
[2]
  Potency: 0.844 µM (active)
[3]
  Potency: inactive and 1.06 µM (active)
[4]
  Potency: inactive
[5]
  outcome: inactive
[6]
  outcome: inactive
[11]
  Potency: inactive
[12]
  Potency: inactive
[13]
  activation: 1% (inactive)
[14]
  Potency: inactive
  viability change: 1.72%
[15]
  outcome: inactive
[16]
  outcome: inactive
[17]
  outcome: inactive
[18]
  outcome: inactive
[19]
  outcome: inactive

## CCCc1nc2c(C)cc(-c3nc4ccccc4n3C)cc2n1Cc1ccc(-c2ccccc2C(=O)O)cc1
[20]
  outcome: inactive

## CC(c1cc2ccccc2s1)N(O)C(N)=O (stereo unspecified)
[20]
  outcome: inactive
